GDH-TPI inh = GDH-TPI coupling enzyme inhibitors, primary screen, artefact control for M. tuberculosis FBA inhibitor project, biochemical, absorbance, full deck; inhibition, % at 4.8 µM; GDH-TPI coupled enzyme counterscreen, NADH absorbance; 360,000 compounds, 1.2% hits; AID 588335, 2011; in the data active = inhibition above about 30%
Rv3671c protease = Rv3671c serine protease inhibitors, primary screen, biochemical, fluorescence polarization, M. tuberculosis H37Rv; P9WHR9; inhibition, % at 5.96 µM; 320,000 compounds, 0.048% hits; AID 2606, 2010; in the data active = inhibition above about 38%;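 also: extracellular domain of Rv3671c used as enzyme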
Mtb bLac sens = beta-lactam sensitization of Mtb H37Rv, H37Rv | M. tuberculosis H37Rv growth with meropenem, percent inhibition | inhibition, % at 25 µM | 330,000 compounds, 0.27% hits | AID 434955, 2010; call rule not given here;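 also: growth measured after seven days incubation then overnight dye step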
Mtb UGM inh = M. tuberculosis UGM enzyme inhibitors, primary screen, biochemical, fluorescence polarization, single point; UDP-galactopyranose mutase (Mycobacterium tuberculosis (strain ATCC 25618 / H37Rv)), …; purified UGM, fluorescence polarization probe displacement; 320,000 compounds, 0.06% hits; inhibition, % at 10 µM; in the data active = inhibition above about 10%, passing the limit was not always enough
Target sequence (P9WIQ1 whole entry, looked up): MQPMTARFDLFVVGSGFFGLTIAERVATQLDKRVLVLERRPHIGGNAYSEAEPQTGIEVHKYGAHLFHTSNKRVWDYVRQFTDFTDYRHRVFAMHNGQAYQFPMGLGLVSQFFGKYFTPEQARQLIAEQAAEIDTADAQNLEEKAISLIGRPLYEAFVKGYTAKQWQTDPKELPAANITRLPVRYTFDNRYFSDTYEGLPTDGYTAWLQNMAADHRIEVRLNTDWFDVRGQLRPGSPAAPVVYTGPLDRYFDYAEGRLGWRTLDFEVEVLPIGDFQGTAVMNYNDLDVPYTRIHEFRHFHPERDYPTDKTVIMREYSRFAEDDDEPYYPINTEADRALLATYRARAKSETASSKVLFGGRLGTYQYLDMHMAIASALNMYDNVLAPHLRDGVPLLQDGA
RecA intein inh = Mtb RecA intein splicing inhibitors, primary screen, biochemical, fluorescence, HTS | Protein RecA (Mycobacterium tuberculosis (strain ATCC 25618 / H37Rv)), P9WHJ3 | cell-free RecA intein splicing | inhibition, % (test concentration not listed) | 290,000 compounds, 0.75% hits | AID 2221, 2009; in the data active = inhibition above about 30%
FBA Mtb inh = Mtb FBA enzyme inhibitors, primary screen, biochemical, fluorescence, strain H37Rv. Fructose-bisphosphate aldolase (Mycobacterium tuberculosis (strain ATCC 25618 / H37Rv)), …. purified M. tuberculosis FBA, fluorescence read-out. inhibition, % at 1 µM. 360,000 compounds, 2.3% hits. AID 588726, 2011; in the data active = inhibition above about 27%
A number is an active result; n = inactive; x = no result given; + = active, no number; ! = a repeat was not active. Sampled rows, rich in hits. Any-hit rate of the full collection: about 4%.

SMILES	GDH-TPI inh	Rv3671c protease	Mtb bLac sens	Mtb UGM inh	RecA intein inh	FBA Mtb inh
O=C1NC(=Nc2ccccc2)S/C1=C\c1cccnc1	33	n	n	n	n	n
CSCC[C@H](NC(=O)[C@@H]1CSC2c3ccccc3C(=O)N21)C(=O)N1CCC[C@H]1CO (stereo not given in full)	n	n	n	n	n	n
CC(=O)c1ccc(Nc2nc(C(N)CC(C)C)cs2)cc1 (stereo not given)	32.0	x	x	x	x	n
COc1cc(-c2[nH]nc3c2C(c2ccoc2)C(C#N)=C(N)O3)cc(OC)c1OC (stereo not given)	n	n	n	n	x	n
CCN1CCN(c2nc(C)nc3c2sc(=S)n3C)CC1	35	x	x	x	x	n
O=C(O)CCN1C(=O)/C(=C/c2ccc(-c3nc4ccccc4s3)o2)SC1=S	n	n	x	n	n	n
CC(=O)NC(CC(=O)NCCN1C(=O)S/C(=C\c2ccccc2)C1=O)c1ccccc1 (stereo not given)	48	n	n	n	x	n
Cn1ncc(Cl)c1C(=O)NCC1CCCO1 (stereo not given)	n	n	n	n	n	n
CCCCc1c(C)c(C#N)c2nc3ccccc3n2c1Cl	x	x	x	x	n	x
O=C(CCNC(=O)C1CCN(S(=O)(=O)c2ccc(F)cc2)CC1)NCc1ccncc1	n	n	n	n	n	n
CC(/C=N/NC(=O)Cc1cccs1)=C\c1ccco1	34	n	n	n	n	n
COc1ccc(-c2cn3c(n2)CCC3)cc1	n	n	n	n	n	n
Cc1ccc(-c2cc(C(=O)O)c3ccccc3n2)s1	n	x	n	n	n	+
CC1(C(=O)NCC2CC2)Cc2c(-c3ccccc3)ccnc2O1 (stereo not given)	n	x	x	x	x	n
O=C1NC(=Nc2cccc(O)c2)S/C1=C\c1cccnc1	n	n	n	n	n	n
COCCn1c(N)c(S(=O)(=O)c2cccs2)c2nc3ccccc3nc21	n	n	n	n	n	+
COCCNc1nc(Nc2ccc(C(=O)OC)cc2)c2sccc2n1	31	x	x	x	x	n
C[C@@H]1CCCCO[C@@H](CN(C)S(=O)(=O)c2ccc(Cl)cc2)[C@@H](C)CN([C@H](C)CO)C(=O)c2cc(N(C)C)ccc2O1	n	x	x	x	x	n
NC(=O)C(=O)N/N=C/c1c[nH]c2ccc(Br)cc12	n	n	n	n	x	n
CC(C)Cc1ccc(CN2CCCC(NC(=O)c3cnc4ccccn4c3=O)C2)cc1 (stereo not given)	n	n	n	n	n	n
Cc1ccc(NC(=O)c2cnc(SCC(=O)NCC3CCCO3)n(C)c2=O)cc1C (stereo not given)	n	n	n	n	50.8	n
C#CCOc1ccc(CNC[C@H]2O[C@@H](n3ccc(=O)[nH]c3=O)[C@H](O)[C@@H]2O)cc1	x	x	x	x	x	n
Cn1nc(C(C)(C)C)cc1NC(=O)C1(C)CCN1C(=O)CC(c1ccccc1)c1ccccc1 (stereo not given)	n	x	x	x	x	n
O=S1(=O)CCN2C=C(Cl)C=C(Cl)C2=N1	n	n	n	n	n	140
O=C(NCC1(c2ccccc2)CCCC1)C(=O)NCC1(c2ccccc2)CCCC1	n	x	x	x	n	n
SMILES	GDH-TPI inh	Rv3671c protease	Mtb bLac sens	Mtb UGM inh	RecA intein inh	FBA Mtb inh
Cc1ccc(S(=O)(=O)N2CCC(C(=O)OCC(=O)N3CCC(C)CC3)CC2)cc1C	n	n	n	n	n	n
COc1ccccc1-c1oc2ccccc2c1-c1ccc2c(c1)OCO2	n	n	n	n	x	n
O=C1N/C(=N\S(=O)(=O)Cc2ccccc2)S/C1=C/c1cccc([N+](=O)[O-])c1	49	n	n	n	n	n
O=C1CCN(Cc2ccc(O)cc2)CCN1CCO	34.4	n	n	n	n	n
CCCc1nc(SCC(=O)N2CCc3ccccc3C2)c2ccccc2n1	n	n	n	n	32	n
CCOc1ccc(/C=C2\SC(N3CCc4ccccc4C3)=NC2=O)cc1	n	n	n	n	n	n
COc1ccc(S(=O)Cc2ccc(C(=O)NC3CC3)o2)cc1 (stereo not given)	n	n	n	n	n	n
Cc1ccnc2nc(C(=O)Nc3nc4ccccc4s3)nn12	41.1	n	n	n	n	n
CCNC(=O)N(C)c1c(CC)nc2ccc(C(=O)N3CCN(C(=O)c4ccco4)CC3)cn12	n	x	x	x	x	n
COc1ccc2oc(C(=O)OCC(=O)Nc3ccc(N4CCOCC4)cc3)c(C)c2c1	n	n	n	n	n	n
CC(C)(C)c1ccc(-c2ncccc2O)cc1	n	n	n	n	n	170
O=C(N/N=C/c1c[nH]c2ccccc12)c1cc(Br)ccc1O	31	n	n	n	n	n
COc1ccc(Oc2coc3c(CN(C)C)c(O)ccc3c2=O)cc1	n	n	n	n	n	n
O=C(Nc1cc2nn(-c3ccccc3)nc2cc1Cl)c1ccco1	38.1	n	n	n	n	n
Nc1ccc(C(=O)Nc2nc3ccccc3s2)cc1	34.1	n	n	n	n	n
COc1ccc(-c2cc(C(=O)Nc3ccc(OC)c(OC)c3)[nH]n2)c(C)c1	n	x	x	x	x	n
CSc1nc2ncncc2[nH]1	n	x	x	x	x	n
CN1CC=C2C(C#N)=C(N)C(C#N)(C#N)C(c3ccncc3)C2C1 (stereo not given)	n	n	n	n	n	n
Cc1ccc(N=c2oc3cc(O)ccc3cc2C(N)=O)cc1	n	n	n	n	n	+
Cc1ccc(C)c(/C(O)=C2\C(=O)C(=O)N(Cc3cccnc3)C2c2cccnc2)c1 (stereo not given)	37.5	n	n	n	n	n
Cc1ccsc1/C=N/Nc1nc2ccccc2[nH]1	31.9	x	x	x	n	n
COc1cc(/C=N/NC(=O)c2ccc(C)nc2)cc([N+](=O)[O-])c1O	n	n	n	n	n	n
O=C1NC(c2ccc(Cl)c([N+](=O)[O-])c2)Nc2ccccc21 (stereo not given)	n	n	n	n	n	n
CC(C)CCNC(=O)CN(Cc1ccccc1)C(=O)CCC(=O)Nc1ccccn1	n	n	n	n	x	n
O=C(NCc1cccs1)c1cccn2c(=O)c3sccc3nc12	31.0	n	n	n	n	n
Cc1nnc(SCC(=O)N/N=C/c2cc(Cl)c(O)c(Cl)c2)s1	35	n	n	n	n	n
O=C(c1ccc(N2CCN(C(=O)c3cccc(F)c3)CC2)cc1)c1cccc(F)c1	31	n	n	n	n	n
Cc1cc2c(cc1C)N(C(=O)CSc1nncn1C)C(C)(C)c1ssc(=S)c1-2	n	n	n	n	n	n
